Assay results taken from the supplement of paper PMC6555819.

Experiments:
Experiment in all cases: PBM binding z-score (relative to random genomic background probes); higher = stronger binding; sequences stand for … in GC…GCGATTGACAGCGTAGAATGAAGG
[1] = tested on: FXR:RXRa (NR concentration 270 nM, RXRa partner concentration 90 nM)
How it was run: (§1)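 Ligand-free nuclear receptor dimers were applied to custom Agilent 4×180K protein-binding microarrays whose double-stranded probes carried direct-repeat seeds, single-nucleotide variants, half-site ablations and random human genomic background sequences in 34-nt variable regions. Incubation lasted 1 h. Binding z-scores were computed against the random background probes from regression-normalized fluorescence.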

[2] = tested on: LXRa:RXRa (NR concentration 270 nM, RXRa partner concentration 90 nM)
How it was run: as §1

[3] = tested on: LXRa homodimer (NR concentration 270 nM)
How it was run: as §1

[4] = tested on: LXRb:RXRa (NR concentration 270 nM, RXRa partner concentration 90 nM)
How it was run: as §1

[5] = tested on: LXRb homodimer (NR concentration 270 nM)
How it was run: as §1

[6] = tested on: PPARa:RXRa (NR concentration 270 nM, RXRa partner concentration 90 nM)
How it was run: as §1

[7] = tested on: PPARg:RXRa (NR concentration 180 nM, RXRa partner concentration 90 nM)
How it was run: as §1

[8] = tested on: PPARg:RXRa 270nM:90nM, anti-RXR (NR concentration 270 nM, RXRa partner concentration 90 nM)
How it was run: as §1

[9] = tested on: PPARg:RXRa 30nM:10nM, anti-RXR (NR concentration 30 nM, RXRa partner concentration 10 nM)
How it was run: as §1

[10] = tested on: PPARg:RXRa 90nM:30nM, anti-RXR (NR concentration 90 nM, RXRa partner concentration 30 nM)
How it was run: as §1

[11] = tested on: PPARg:RXRa DBDmut IVT, anti-RXR (DBD mutation: RXRa K156A/R161A, NR concentration 270 nM, RXRa partner concentration 90 nM)
How it was run: as §1

[12] = tested on: PPARg:RXRa IVT, anti-PPARg (NR concentration 270 nM, RXRa partner concentration 90 nM)
How it was run: as §1

[13] = tested on: PPARg DBDmut:RXRa IVT, anti-PPARg (DBD mutation: PPARg1 K132A/R137A, NR concentration 270 nM, RXRa partner concentration 90 nM)
How it was run: as §1

[14] = tested on: PPARg DBDmut IVT, anti-PPARg (DBD mutation: PPARg1 K132A/R137A, NR concentration 270 nM)
How it was run: as §1

[15] = tested on: PPARg homodimer (NR concentration 180 nM)
How it was run: as §1

[16] = tested on: PXR:RXRa (NR concentration 270 nM, RXRa partner concentration 90 nM)
How it was run: as §1

[17] = tested on: PXR homodimer (NR concentration 270 nM)
How it was run: as §1

[18] = tested on: RARa:RXR (NR concentration 270 nM, RXRa partner concentration 90 nM)
How it was run: as §1

[19] = tested on: RARa homodimer (NR concentration 270 nM)
How it was run: as §1

[20] = tested on: RARb:RXRa (NR concentration 270 nM, RXRa partner concentration 90 nM)
How it was run: as §1

Sequence | PBM binding z-score [1] | PBM binding z-score [2] | PBM binding z-score [3] | PBM binding z-score [4] | PBM binding z-score [5] | PBM binding z-score [6] | PBM binding z-score [7] | PBM binding z-score [8] | PBM binding z-score [9] | PBM binding z-score [10] | PBM binding z-score [11] | PBM binding z-score [12] | PBM binding z-score [13] | PBM binding z-score [14] | PBM binding z-score [15] | PBM binding z-score [16] | PBM binding z-score [17] | PBM binding z-score [18] | PBM binding z-score [19] | PBM binding z-score [20]
CAAACTAGGTCACCGGAAGGTCAAAGCCCGCATG | 6.08 | 5.95 | 4.27 | 5.11 | 1.45 | 6.06 | 9.85 | 7.89 | 5.9 | 7.57 | 8.25 | 8.78 | 2.12 | 2.03 | 5.32 | 5.67 | 1.53 | 7.16 | 2.71 | 5.32
GGAACGAGCGCATTCGAGTTGATAGCATGGCGAT | -1.63 | -0.936 | -0.9 | -1.41 | -1.24 | -1.94 | 0.379 | -1.09 | -0.954 | -1.27 | -0.641 | -0.81 | -0.918 | -0.781 | -1.13 | -0.904 | -0.628 | -1.29 | -0.875 | -1.26
ATCTCTGGGTAAAGATAGTTCAGTGAATGCAAAT | -0.122 | 3.7 | 0.422 | 0.738 | 0.449 | 0.473 | 0.419 | 0.54 | 0.327 | 0.434 | 1.83 | 1.65 | 1.05 | 1.76 | 0.681 | 1.17 | 0.829 | 0.549 | 1.1 | 0.828
CCGACTGGGGCAGAAAGATTACCATACCATCCGG | -0.557 | -0.807 | -0.423 | -0.639 | -1 | -0.291 | 0.958 | -0.112 | -0.469 | -0.456 | 1.53 | 0.903 | -0.59 | -1.13 | -0.627 | -0.737 | -0.227 | -0.36 | -0.0256 | 0.0416
ATATTTAGGTTAAGGGTCATTCAGGTTGGTTCGC | 5.26 | 4.78 | 3.91 | 4.61 | 3.14 | 6.38 | 11 | 9.52 | 9.42 | 10.5 | 6.47 | 7.1 | 5.34 | 5.2 | 5.4 | 5.69 | 3.67 | 5.96 | 5.28 | 3.68
ATCGAAAGGTCGCCGAGGTGAGTATACACCGTTT | 5.1 | 3.88 | 0.0507 | 3.11 | 0.601 | 5.12 | 3.84 | 4.39 | 1.55 | 2.85 | 0.699 | 2.7 | 1.2 | 0.615 | 1.79 | 3.34 | 0.6 | 4.03 | 0.336 | 4.25
CGTCCAAGGTCAAAGCTAGGTCAGTGAAAGCATT | 7.24 | 5.98 | 2.25 | 4.54 | 1.44 | 5.65 | 4.63 | 5.54 | 1.86 | 4.09 | 3.82 | 4.33 | 0.45 | -0.526 | 5.95 | 5.09 | 1.62 | 6.21 | 1.19 | 5.31
AGAATGACGTTAAGATCAGGGAAACAGAATACAT | -0.19 | -0.216 | -0.265 | -0.142 | -0.294 | -0.223 | 0.69 | -0.0483 | 0.359 | 0.136 | -0.994 | -0.522 | -0.562 | 0.191 | -0.654 | -0.527 | 0.305 | -0.498 | 0.719 | -0.268
CAGACTGGGGCAAAGGTTACCATACTCAGTACGA | 2.11 | 2.13 | 0.0267 | 2.49 | -0.226 | 5.94 | 10.9 | 8.6 | 9.03 | 10.1 | 5.78 | 6.11 | 0.811 | -0.289 | 1.61 | 2.57 | 0.354 | 3.86 | 0.632 | 2.66
ATCTCTAGGTAAGACTCAGTTCAGGGAAGAACGC | 0.579 | 0.883 | 0.863 | 0.68 | 1.19 | 0.432 | 0.216 | 0.397 | 0.337 | 0.289 | 1.95 | 0.842 | 1.12 | 0.798 | 0.913 | 1.19 | 1.64 | 0.799 | 1.28 | 0.579
CCGACTTGGGCAAGGTTACCATAACGCACAGCCA | 0.05 | 0.652 | -0.339 | 0.538 | -0.76 | 0.821 | 0.77 | 0.417 | -0.317 | 0.00151 | 0.0909 | 0.144 | -0.175 | -0.816 | 0.358 | 0.327 | 0.162 | 0.774 | 0.309 | 0.889
GGAACGAGGGCATTCGAGTTGCTAGCATGGCGAT | 0.791 | 0.5 | -0.577 | -0.157 | -0.675 | 0.953 | 0.443 | 0.479 | -0.435 | -0.173 | 2.56 | 2.02 | -0.0761 | -0.825 | -0.911 | 2.3 | -0.0583 | 0.598 | -0.778 | 1.8
CCGACTCGGGCATAAGGTTACCATAAGCCAGCCC | 0.235 | 2.34 | -0.549 | 0.615 | -1.1 | 1.14 | 0.783 | 1.19 | -0.332 | 0.652 | 0.661 | -0.167 | -1.02 | -2 | 0.278 | 0.0235 | -0.204 | 0.884 | -0.315 | 1.36
ATCTCTAGGTAAGACTTAGTTCAGTGAAGAACGC | 0.399 | 0.643 | 0.399 | 0.303 | 0.796 | 0.394 | 0.205 | 0.542 | 0.399 | 0.438 | 1.88 | 1.57 | 0.722 | 0.771 | 1.4 | 0.684 | 0.67 | 0.614 | 1.01 | 0.573
